The values that follow come from PubChem BioAssay (NCATS).

Test [1] addresses Lysosomal acid glucosylceramidase (Homo sapiens) (UniProt P04062). In words: Glucocerebrosidase-p2 (AID 348; in the data active = potency below about 10 µM; note: potency is the fitted concentration of half-maximal effect). The settings on record: purified GBA, blue fluorogenic substrate, 40 min. An outline of the steps:
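Normal human glucocerebrosidase (0.2 nM) with blue fluorogenic substrate (80 uM final) in citrate/phosphate pH 5.9 with 10mM sodium taurocholate, 0.01% tween-20; 40 min RT, NaOH/glycine stop; fluorescence Ex 365/Em 440; AC50 from a titration from 0.6 nM upwards.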

Test [2] in a line: AP1 Signaling Pathway (AID 357; active = well fitted curve in either direction with a large enough effect, not every such curve was filed as active;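 note: ME-180 reporter cells stimulated with EGF at its EC50 level; % is set by controls: 0 for no effect and ±100 for the full control effect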). The settings on record: ME-180 AP-1-bla reporter, EGF-induced, beta-lactamase ratio, 5 h; at 7.69 µM (top of the series) unless noted. An outline of the steps: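 Beta-lactamase reporter under AP-1 response element, ME-180 background. Stimulus: EC50 EGF. Compound exposure 5 h, 37 °C. Detection: CCF4, 2.5 h RT, 460/530 nm. Values: AC50 from titration.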

Test [3] addresses Cytochrome P450 1A2 (Homo sapiens) (UniProt P05177). In words: p450-cyp1a2 (AID 410; calls by dose curve; note: potency is the fitted concentration of half-maximal effect). Summed up:
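20nM CYP1A2, 100uM Luciferin-ME (=Km), 100mM KPO4; cpd 10 min RT; +NADPH regen, 60 min RT; stop/detect 20 min; luminescence. Normalized to furafylline 57 uM = full inhibition.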

Test [4] can be described thus: NFAT Signaling Pathway (AID 444; active = well fitted curve in either direction with a large enough effect, not every such curve was filed as active;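 note: carbachol stimulus at about its EC50 of 1 µM final; % is set by controls: 0 for no effect and ±100 for the full control effect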). Conditions: Jurkat NFAT-bla M1, carbachol, beta-lactamase ratio, 5 h; at 7.69 µM (top of the series) unless noted. Summed up:
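Read-out: CCF4 FRET ratio (460 nm/530 nm) after 1 h RT dye loading, used for %activity and AC50 from titration series. Cells: Jurkat NFAT-β-lactamase/M1 line, treated with compound plus 1 uM carbachol for 5 h, 37 °C.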

Test [5] in a line: Stat Signaling Pathway (AID 446; active = well fitted curve in either direction with a large enough effect, not every such curve was filed as active;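 note: ME-180 cervical cancer cells given 40 pM IL-6 alongside compound; SIE-controlled beta-lactamase reporter measured as 460/530 nm FRET emission ratio; % is set by controls: 0 for no effect and ±100 for the full control effect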). Conditions: ME-180 (cervical carcinoma) SIE beta-lactamase reporter, IL-6 stimulated, 5 h; at 7.69 µM (top of the series) unless noted. An outline of the steps:
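Emission at 460 and 530 nm (excitation 405 nm) reports SIE-controlled beta-lactamase in ME-180 cells. Cells received compound with 40 pM IL-6 for 5 hrs at 37 C; data scaled between 300 pM IL-6 and 125 nM JAK-inhibitor controls.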

Test [6] has as its target Glucocorticoid receptor (Homo sapiens) (UniProt P04150). In words: GR-GFP Redistribution (AID 450;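 active = compounds whose dose series gives a full or clear partial fitted curve of increased nuclear translocation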; note: potency is the fitted concentration of half-maximal effect). Conditions: U2OS GR-GFP nuclear translocation, laser cytometry, 2 h.
The target is the same in test [7]. As to the kind of experiment: GR-EFC Redistribution (AID 451; calls by dose curve; note: potency is the fitted concentration of half-maximal effect). Conditions: CHO-K1 GR-EFC translocation, beta-gal luminescence, 2 h. Summed up: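 Translocation of GR-ED fusion to nuclear EA restores b-gal, read by luminescence after 1 h room-temperature detection. Engineered CHO-K1 biosensor cells, 1,000/well, exposed 2 h at 37 C to titrations up to 46 uM final.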

In test [8] the target is Mitogen-activated protein kinase 10 (Mus musculus) (UniProt Q61831). In words: JNK3 AlphaScreen Assay (AID 530; active = well fitted curve in either direction with a large enough effect, not every such curve was filed as active;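 note: kinase came from lysate of stimulated human HepG2 cells; signal reports phosphorylation of biotinylated GST-cJun 1-79 at Ser73 with 10 µM ATP; % is set by controls: 0 for no effect and ±100 for the full control effect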). Summed up: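 Kinase buffer: 20 mM Tris-HCl pH 7.6, 10 mM MgCl2, 1 mM DTT, 0.1 mM Na3VO4, 0.01% Tween-20; ATP 10 uM. Substrate biotin-GST-cJun(1-79), enzyme from activated HepG2 lysates. Detection by Ser73 phospho-antibody AlphaScreen.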
For test [9], the target named is 3',5'-cyclic-AMP phosphodiesterase 4B (Homo sapiens) (UniProt Q07343). As to the kind of experiment: qHTS Assay for Inhibitors of PDE-IV (AID 607; active = well fitted activation curve with a large enough effect in the main read-out, with a control signal flat, not every such curve was filed as active; note: % of control where 0% means no effect). Summed up: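 The readout is membrane depolarisation from a cAMP-sensing CNG channel, detected with a potential dye at ex 535/em 590. Cells were HEK293-derived (endogenous PDE-IV) at 1000 cells/well, titrated up to 22.9 uM final.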
Sequence of 3',5'-cyclic-AMP phosphodiesterase 4B (Homo sapiens) (Q07343 whole entry, looked up): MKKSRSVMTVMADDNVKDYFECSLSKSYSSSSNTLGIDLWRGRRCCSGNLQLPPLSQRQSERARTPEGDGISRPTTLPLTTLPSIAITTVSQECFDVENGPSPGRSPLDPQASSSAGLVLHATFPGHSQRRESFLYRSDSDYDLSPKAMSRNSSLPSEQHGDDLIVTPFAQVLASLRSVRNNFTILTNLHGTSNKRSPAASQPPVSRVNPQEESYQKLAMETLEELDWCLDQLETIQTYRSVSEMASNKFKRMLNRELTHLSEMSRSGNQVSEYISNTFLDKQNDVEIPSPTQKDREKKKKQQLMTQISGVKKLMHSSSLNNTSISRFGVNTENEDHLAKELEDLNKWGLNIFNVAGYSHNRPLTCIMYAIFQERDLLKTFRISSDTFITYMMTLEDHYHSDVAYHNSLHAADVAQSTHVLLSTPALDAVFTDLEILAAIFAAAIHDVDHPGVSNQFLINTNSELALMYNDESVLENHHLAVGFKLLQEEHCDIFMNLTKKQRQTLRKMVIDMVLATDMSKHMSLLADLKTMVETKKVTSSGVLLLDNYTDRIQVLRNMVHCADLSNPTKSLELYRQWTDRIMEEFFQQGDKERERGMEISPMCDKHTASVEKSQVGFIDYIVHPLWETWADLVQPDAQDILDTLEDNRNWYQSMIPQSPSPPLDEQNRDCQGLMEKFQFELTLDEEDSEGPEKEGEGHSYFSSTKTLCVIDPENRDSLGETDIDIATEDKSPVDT
In general terms: In qHTS, concentration-response curves come from the screen itself.

Test [10] in a line: Confirmation and Secondary Assay for Modulators of Hemoglobin Beta Chain Splicing at IVS2 654 locus (AID 910).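 Note: HeLa cells stably carrying EGFP split by mutant beta-globin IVS2-654 intron; per-well total GFP intensity by laser scanning cytometry after 2-day treatment; % of control where 0% means no effect.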 An outline of the steps:
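Readout: per-well total peak green fluorescence (488 nm ex, 500–520 nm em) from objects 5–250 µm, reflecting correct splicing of an EGFP-654 reporter. Compounds were applied for 2 days at 37 °C to overnight-plated HeLa EGFP-654 cells; controls were DMSO and 500 nM IVS2-654 PNA.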

Test [11] is described as follows: Confirmation and Secondary Assay for Modulators of Hemoglobin Beta Chain Splicing at IVS2 705 locus (AID 930).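 Note: HeLa cells stably expressing the EGFP-705 splicing reporter; GFP fluorescence per well restored by corrected splicing of the IVS2-705 intron in EGFP; % of control where 0% means no effect.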 Summed up:
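Per-well GFP, captured at 1 x 8 µm resolution with 488 nm excitation, served as the read-out for HeLa EGFP-705 cells incubated 2 days with test compound versus DMSO.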

Test [12] is described as follows: qHTS Assay for Lipid Storage Modulators (AID 1519; calls by dose curve). The settings on record: Drosophila S3 cells, BODIPY lipid droplet/cell ratio, laser cytometry, cells loaded with oleic acid; for activity change, negative = inhibition: at 57.5 µM (top of the series). Summed up: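 Cells seeded at 5,000 per well were treated with compounds over a concentration series and loaded with oleic acid (400 uM, as added). Lipid droplet fluorescence (488 nm excitation, 500-530 nm channel) was read by laser-scanning cytometry and normalized to 20 uM Triacsin C.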

The target of test [13] is Ubiquitin carboxyl-terminal hydrolase 1 (Homo sapiens) (UniProt O94782). In words: Inhibitors of USP1/UAF1: Pilot qHTS (AID 504865).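 Note: rhodamine fluorescence freed from ubiquitin-rhodamine substrate followed over time; top concentration of the series differs between compounds; % is set by controls: 0 for no effect and ±100 for the full control effect; nearly all actives have a fitted effect of over 35% in size.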 An outline of the steps: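 Deubiquitinase activity followed as kinetic rhodamine fluorescence release from 150 nM Ub-Rho. 1 nM USP1/UAF1 with compound, after 15 min room-temperature preincubation, in HEPES pH 7.8 buffer containing TCEP, EDTA, BSA and Tween-20.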
Sequence of Ubiquitin carboxyl-terminal hydrolase 1 (Homo sapiens) (O94782 whole entry, looked up): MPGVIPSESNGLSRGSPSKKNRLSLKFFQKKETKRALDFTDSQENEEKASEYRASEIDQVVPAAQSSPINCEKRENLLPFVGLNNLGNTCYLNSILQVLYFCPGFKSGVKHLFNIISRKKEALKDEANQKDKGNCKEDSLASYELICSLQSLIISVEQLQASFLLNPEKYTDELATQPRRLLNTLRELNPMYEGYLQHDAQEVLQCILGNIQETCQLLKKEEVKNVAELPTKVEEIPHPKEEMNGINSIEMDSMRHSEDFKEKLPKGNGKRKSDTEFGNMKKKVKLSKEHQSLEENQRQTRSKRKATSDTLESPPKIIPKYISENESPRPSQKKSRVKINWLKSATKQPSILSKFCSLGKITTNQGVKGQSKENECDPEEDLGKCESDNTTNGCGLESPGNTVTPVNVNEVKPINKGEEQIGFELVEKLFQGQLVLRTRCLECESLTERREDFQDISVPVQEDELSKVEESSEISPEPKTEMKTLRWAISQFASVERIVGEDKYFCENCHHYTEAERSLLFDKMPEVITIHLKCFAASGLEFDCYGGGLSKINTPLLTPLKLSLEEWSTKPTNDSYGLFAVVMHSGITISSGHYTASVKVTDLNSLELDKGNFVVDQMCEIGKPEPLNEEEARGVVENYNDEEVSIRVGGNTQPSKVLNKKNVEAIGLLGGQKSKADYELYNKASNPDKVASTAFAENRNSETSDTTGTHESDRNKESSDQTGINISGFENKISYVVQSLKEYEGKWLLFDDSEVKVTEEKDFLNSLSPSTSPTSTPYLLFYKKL

A short description of test [14]: Primary qHTS for small molecule stabilizers of the endoplasmic reticulum resident proteome: Secreted ER Calcium Modulated Protein (SERCaMP) assay (AID 1508630). Note: % is set by controls: 0 for no effect and ±100 for the full control effect. An outline of the steps: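 The SH-SY5Y reporter protocol was run at 3 concentrations up to 38.3 uM (primary) or 11 concentrations (follow-up): 16 h compound, 100 nM thapsigargin for 4 h, then extracellular luciferase luminescence.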

Test [15] concerns the target Cytochrome P450 3A4 (Homo sapiens) (UniProt P08684). In words: qHTS Assay for Activators of Cytochrome P450 3A4 (AID 885). Note: nearly all actives have a fitted effect of over 65% in size. Summed up:
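Activators are scored by enhanced luminescence from CYP3A4 conversion of luciferin-PPXE (25uM, equal to KM) to luciferin, after 60 min at RT with an NADPH-regenerating system.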

The target of test [16] is Cytochrome P450 2C19 (Homo sapiens) (UniProt P33261). In words: qHTS Assay for Inhibitors and Substrates of Cytochrome P450 2C19 (AID 899). Note: potency is the fitted concentration of half-maximal effect; nearly all actives have a fitted effect of over 60% in size. Summed up: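 Luminescence readout of luciferin formed from 10uM Luciferin-H EGE (KM level) by 5 nM CYP2C19 in 50mM KPO4. 60 min NADPH-driven reaction at 37C after 10 min compound preincubation; data scaled to 57uM ketoconazole inhibition.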
Sequence of Cytochrome P450 2C19 (Homo sapiens) (P33261 whole entry, looked up): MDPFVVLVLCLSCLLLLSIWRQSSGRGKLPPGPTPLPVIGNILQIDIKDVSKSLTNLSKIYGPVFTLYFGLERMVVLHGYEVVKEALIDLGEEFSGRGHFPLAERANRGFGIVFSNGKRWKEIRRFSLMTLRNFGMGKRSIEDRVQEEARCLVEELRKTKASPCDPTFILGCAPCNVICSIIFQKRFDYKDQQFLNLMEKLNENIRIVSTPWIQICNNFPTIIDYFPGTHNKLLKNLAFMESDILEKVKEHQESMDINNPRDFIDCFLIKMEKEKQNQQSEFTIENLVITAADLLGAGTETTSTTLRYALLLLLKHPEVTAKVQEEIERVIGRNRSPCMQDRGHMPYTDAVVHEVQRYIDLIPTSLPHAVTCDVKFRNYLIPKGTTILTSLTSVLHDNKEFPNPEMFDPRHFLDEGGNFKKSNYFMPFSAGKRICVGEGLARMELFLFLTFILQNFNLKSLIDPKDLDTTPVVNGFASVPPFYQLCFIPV

Where [17] appears, read: measured here: cell count channel max response.
Where [18] appears, read: measured here: lipid channel max response.

The structures appear in SMILES notation. Inconclusive results are not listed. The source made the active and inactive calls. Unless noted, calls come from the whole dose curve; as a rule, active = well fitted curve in the direction sought with a large enough effect; inconclusive = small, poorly fitted or top-dose-only effect, or another doubt; inactive = no such curve, though single readings can be large; an effect the other way counts as inactive or inconclusive. Where only a bound is given, the exact number is not on record here.

Sequence of Cytochrome P450 1A2 (Homo sapiens) (P05177 whole entry, looked up): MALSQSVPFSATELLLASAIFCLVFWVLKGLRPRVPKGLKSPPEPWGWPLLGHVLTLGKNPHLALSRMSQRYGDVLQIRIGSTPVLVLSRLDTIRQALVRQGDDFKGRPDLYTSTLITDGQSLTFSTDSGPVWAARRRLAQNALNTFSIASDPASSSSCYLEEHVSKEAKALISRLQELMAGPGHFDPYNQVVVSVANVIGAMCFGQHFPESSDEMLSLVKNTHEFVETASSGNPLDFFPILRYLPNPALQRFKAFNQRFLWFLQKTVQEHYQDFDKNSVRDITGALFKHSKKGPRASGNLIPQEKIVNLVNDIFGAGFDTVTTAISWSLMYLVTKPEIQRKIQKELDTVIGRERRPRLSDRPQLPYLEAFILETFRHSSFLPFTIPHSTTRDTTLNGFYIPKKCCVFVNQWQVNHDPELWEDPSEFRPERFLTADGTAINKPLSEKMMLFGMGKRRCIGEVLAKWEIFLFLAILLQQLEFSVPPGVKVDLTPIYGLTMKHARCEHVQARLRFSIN
Sequence of Lysosomal acid glucosylceramidase (Homo sapiens) (P04062 whole entry, looked up): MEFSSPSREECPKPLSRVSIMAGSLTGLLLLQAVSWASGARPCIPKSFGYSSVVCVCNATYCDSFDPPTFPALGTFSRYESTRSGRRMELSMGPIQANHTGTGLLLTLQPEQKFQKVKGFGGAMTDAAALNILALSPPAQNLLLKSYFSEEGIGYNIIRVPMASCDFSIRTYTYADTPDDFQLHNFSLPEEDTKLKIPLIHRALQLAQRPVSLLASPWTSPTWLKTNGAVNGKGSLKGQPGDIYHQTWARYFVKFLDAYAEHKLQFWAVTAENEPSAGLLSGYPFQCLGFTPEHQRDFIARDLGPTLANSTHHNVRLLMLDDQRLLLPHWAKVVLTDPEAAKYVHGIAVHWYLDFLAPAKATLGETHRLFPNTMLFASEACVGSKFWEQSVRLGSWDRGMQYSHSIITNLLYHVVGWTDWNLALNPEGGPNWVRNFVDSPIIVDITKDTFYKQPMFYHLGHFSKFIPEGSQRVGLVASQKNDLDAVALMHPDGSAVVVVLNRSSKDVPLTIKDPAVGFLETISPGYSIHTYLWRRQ
Sequence of Glucocorticoid receptor (Homo sapiens) (P04150 whole entry, looked up, the tested form may be a part): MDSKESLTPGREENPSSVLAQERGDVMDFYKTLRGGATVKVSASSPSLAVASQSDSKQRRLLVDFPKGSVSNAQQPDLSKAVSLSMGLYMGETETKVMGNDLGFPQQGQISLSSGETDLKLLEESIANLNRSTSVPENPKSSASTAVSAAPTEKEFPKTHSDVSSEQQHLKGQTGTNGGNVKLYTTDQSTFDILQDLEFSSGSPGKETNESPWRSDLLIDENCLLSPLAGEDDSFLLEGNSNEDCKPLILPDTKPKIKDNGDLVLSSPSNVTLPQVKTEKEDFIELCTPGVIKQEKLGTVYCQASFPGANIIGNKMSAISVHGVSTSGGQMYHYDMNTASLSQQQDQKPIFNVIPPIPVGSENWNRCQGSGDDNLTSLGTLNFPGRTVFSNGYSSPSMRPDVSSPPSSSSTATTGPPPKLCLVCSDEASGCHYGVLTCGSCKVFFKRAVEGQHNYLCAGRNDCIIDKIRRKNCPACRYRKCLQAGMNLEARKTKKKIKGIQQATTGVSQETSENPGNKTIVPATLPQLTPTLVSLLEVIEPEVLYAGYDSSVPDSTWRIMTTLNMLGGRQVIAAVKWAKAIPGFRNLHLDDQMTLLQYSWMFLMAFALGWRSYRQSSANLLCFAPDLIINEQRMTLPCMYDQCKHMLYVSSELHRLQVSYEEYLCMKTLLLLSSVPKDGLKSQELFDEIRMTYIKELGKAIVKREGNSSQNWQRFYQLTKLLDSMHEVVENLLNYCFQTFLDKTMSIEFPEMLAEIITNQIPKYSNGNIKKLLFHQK
Sequence of Cytochrome P450 3A4 (Homo sapiens) (P08684 whole entry, looked up): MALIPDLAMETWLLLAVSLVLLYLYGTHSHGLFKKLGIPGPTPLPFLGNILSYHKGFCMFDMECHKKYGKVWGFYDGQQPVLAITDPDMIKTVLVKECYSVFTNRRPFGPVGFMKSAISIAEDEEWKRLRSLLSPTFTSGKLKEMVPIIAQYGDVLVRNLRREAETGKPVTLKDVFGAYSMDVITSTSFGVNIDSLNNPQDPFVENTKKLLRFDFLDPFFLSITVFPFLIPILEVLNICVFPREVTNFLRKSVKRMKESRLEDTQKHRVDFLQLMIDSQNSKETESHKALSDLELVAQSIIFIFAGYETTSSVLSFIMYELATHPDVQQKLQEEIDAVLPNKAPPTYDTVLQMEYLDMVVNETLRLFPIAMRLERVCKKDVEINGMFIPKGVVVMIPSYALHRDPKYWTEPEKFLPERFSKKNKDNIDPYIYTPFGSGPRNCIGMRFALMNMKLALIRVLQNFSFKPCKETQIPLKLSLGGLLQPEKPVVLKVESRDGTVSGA

For `CNc1ccnc(-c2ccccc2CN(C)C)n1`, the Potency in test [1] is > 11.4 µM (inactive); in [3], 12.6 µM (active); in [6] it was > 46 µM (inactive); in test [7], > 46 µM (inactive). For the same compound, the activity change, negative = inhibition in [2] was -3.79% (inactive); in [4], -12.6% (inactive); in test [12], 2.03% (inactive). Further, the activity, negative = inhibition in [5] is -6.7% (inactive). In addition, the result in test [8], in test [10] and in [11] was inactive. Moreover, the Potency result in test [9], in test [13] and in [14] was “inactive” throughout. Also, the max response is -5.53% in test [12] (setting [17]) and 2.14% in test [12] (setting [18]).
For `COc1cccc(-c2nccc(-n3ccnc3)n2)c1`, the Potency in test [1] is > 11.4 µM (inactive); in test [3], 0.0316 µM (active); in test [6], > 46 µM (inactive); in test [7], > 46 µM (inactive); in [16], 2.51 µM (active). The activity change, negative = inhibition was 9.38% (inactive) in test [2], 14% (inactive) in [4] and 4.69% (inactive) in [12]. Besides, in [5], the activity, negative = inhibition was -0.599% (inactive). Moreover, the compound was called inactive in test [8], in test [10] and in test [11]. For the same compound, the Potency entry in test [9], in test [15] and in test [14] was “inactive” throughout. The max response in test [12] (setting [17]) was found to be 4.96%; in [12] (setting [18]), 13.1%.
Turning to `Cc1noc(C)c1-c1cc(NC2CC2)ncn1`, the Potency in test [1] was > 11.4 µM (inactive); in test [3], 0.316 µM (active); in test [6] it was > 46 µM (inactive); in [7] it was > 46 µM (inactive). In addition, the activity change, negative = inhibition was -3.03% (inactive) in [2], 3.57% (inactive) in [4] and 11% (inactive) in test [12]. In [5], the activity, negative = inhibition is 5.59% (inactive). Besides, the compound was called inactive in test [8], in [10] and in test [11]. For the same compound, the Potency entry in [9], in [15], in test [13] and in test [14] was “inactive” throughout. Also, the values for the max response in [12] (setting [17]) and in test [12] (setting [18]) were 17% and 27.1%, respectively.
With `c1nc(NC2CCNCC2)c2cc(-c3ccc4c(c3)OCO4)ccc2n1`, the Potency in [1] is > 11.4 µM (inactive); in test [3] it was 12.6 µM (active); in test [6], > 46 µM (inactive); in test [7] it was > 46 µM (inactive). The activity change, negative = inhibition was 7.44% (inactive) in test [2], 15.7% (inactive) in test [4] and 6.44% (inactive) in test [12]. In test [5], the activity, negative = inhibition was 2.23% (inactive). The compound was called inactive in test [8], in [10] and in [11]. Moreover, the Potency entry in [9], in test [15], in test [13] and in [14] was “inactive” throughout. Besides, the max response in test [12] (setting [17]) was 1.52%; in [12] (setting [18]), 6.41%.
For the compound `CN(C)Cc1ccccc1-c1nc(NCc2ccccc2)c2ccccc2n1`, the Potency is > 11.4 µM (inactive) in test [1], 1.26 µM (active) in [3], > 46 µM (inactive) in test [6] and > 46 µM (inactive) in test [7]. In addition, the activity change, negative = inhibition in test [2] was 15.5% (inactive); in [4] it was -17.2% (inactive); in test [12], 5.53% (inactive). Further, in test [5], the activity, negative = inhibition was 4.49% (inactive). Besides, the outcome in [8], in test [10] and in test [11] was inactive. The Potency result in test [15], in test [13] and in test [14] was “inactive” each time. Further, the max response amounted to 1.11% in [12] (setting [17]) and 6.16% in test [12] (setting [18]).
